Most compounds without a hit are left out; they make up all but 9.8% or so of the library.
HPGD block = qHTS Assay for Inhibitors of HPGD (15-Hydroxyprostaglandin Dehydrogenase) | purified HPGD, NADH fluorescence kinetic, PGE2 substrate | AID 894, 2007 | hit rate 4.3% among 150,000 | Potency, µM, inactives show at the top dose activity change, negative = inhibition, actives largely listed as inhibitors | 15-hydroxyprostaglandin dehydrogenase [NAD(+)] (Homo sapiens), P15428; active means well fitted inhibition curve with a large enough effect, not every such curve was filed as active; inconclusive means small, poorly fitted or top-dose-only effect, or another doubt; inactive means no such curve, though single readings can be large or run the other way; further: potency means the concentration at half of the fitted maximal effect; on the % scale 0 is the no-effect control and ±100 the full control effect
Target sequence (P15428 whole entry, looked up): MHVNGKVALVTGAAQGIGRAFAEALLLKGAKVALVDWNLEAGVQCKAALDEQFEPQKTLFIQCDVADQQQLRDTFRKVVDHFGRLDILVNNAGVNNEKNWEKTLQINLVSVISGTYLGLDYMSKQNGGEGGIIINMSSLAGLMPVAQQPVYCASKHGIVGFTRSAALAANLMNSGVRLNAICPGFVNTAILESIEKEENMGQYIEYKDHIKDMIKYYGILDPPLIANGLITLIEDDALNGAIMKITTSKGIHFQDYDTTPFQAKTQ
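NADH formation kinetics: reaction with 30 uM PGE2 and 1 mM NAD+ (final), 20 nM enzyme, Tris-HCl pH 8 with Tween 20, after 15 min compound preincubation at room temperature. Fluorescence change, last versus first of five reads.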
KDM4E inh = qHTS Assay for Inhibitors of Human Jumonji Domain Containing 2E (JMJD2E). JMJD2E catalytic domain, FDH-coupled NADH fluorescence (FDH is formaldehyde dehydrogenase). hit rate 1.6% among 230,000. Potency, µM (series often up to 57.1 µM), for the others: at the top dose activity change, negative = inhibition, usual class: inhibitors. Lysine-specific demethylase 4E (Homo sapiens), B2RXH2. AID 2147, 2009; active means well fitted inhibition curve with a large enough effect, not every such curve was filed as active; inconclusive means small, poorly fitted or top-dose-only effect, or another doubt; inactive means no such curve, though single readings can be large or run the other way;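 further: potency means the concentration at half of the fitted maximal effect; 0% = wells with enzyme and -100% = buffer wells without enzyme; nearly all actives have a fitted effect of over 50% in size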
ALDH1A1 inh = qHTS Assay for Inhibitors of Aldehyde Dehydrogenase 1 (ALDH1A1). Aldehyde dehydrogenase 1A1 (Homo sapiens), P00352. Purified ALDH1A1, NADH fluorescence, propionaldehyde substrate. Potency, µM (highest dose often 75.3 µM), for the others: top-dose activity, negative = inhibition, most hits filed as inhibitors. hit rate 7.3% among 220,000. AID 1030, 2008; active means well fitted inhibition curve with a large enough effect, not every such curve was filed as active; inconclusive means small, poorly fitted or top-dose-only effect, or another doubt; inactive means no such curve, though single readings can be large or run the other way;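 further: potency means the concentration at half of the fitted maximal effect; plate controls were no enzyme wells and a reference inhibitor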
Target sequence (P00352 whole entry, looked up): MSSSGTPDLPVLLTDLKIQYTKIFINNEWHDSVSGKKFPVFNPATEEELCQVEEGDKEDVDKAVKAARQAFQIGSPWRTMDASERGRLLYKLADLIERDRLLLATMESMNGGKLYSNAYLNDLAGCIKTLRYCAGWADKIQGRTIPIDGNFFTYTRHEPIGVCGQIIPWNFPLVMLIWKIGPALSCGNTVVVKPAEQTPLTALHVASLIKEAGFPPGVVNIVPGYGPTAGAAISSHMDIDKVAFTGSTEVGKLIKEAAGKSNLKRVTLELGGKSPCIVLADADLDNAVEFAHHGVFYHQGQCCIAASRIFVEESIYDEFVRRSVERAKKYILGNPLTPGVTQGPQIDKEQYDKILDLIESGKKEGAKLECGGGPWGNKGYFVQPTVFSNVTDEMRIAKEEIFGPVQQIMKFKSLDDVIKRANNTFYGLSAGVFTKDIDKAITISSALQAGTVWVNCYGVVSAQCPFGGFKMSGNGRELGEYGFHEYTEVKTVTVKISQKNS
CBFb RUNX1 block = qHTS Assay for Compounds Blocking the Interaction Between CBF-beta and RUNX1 for the Treatment of Acute Myeloid Leukemia; Potency, µM (titrated, usually from 59.8 µM), for the others: top-dose activity, negative = inhibition, actives largely listed as inhibitors; 230,000 tested, under 10 active; AID 1477, 2009; AlphaScreen CBFb-His/RUNX1-biotin binding, biochemical; further: % of control where 0% means no effect
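Room-temperature protein-protein interaction test with 30 nM each of His-tagged CBF-beta and biotinylated RUNX1, 15 min with compound, then 90 min with nickel plus streptavidin beads. Signal read in AlphaScreen mode.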
HTT ATP protect = qHTS Multiplex Assay to Identify Dual Action Probes in a Cell Model of Huntington: Cytoprotection (ATP) | Potency, µM (highest dose often 56.4 µM), for the others: cytoprotection (ATP increase), actives largely listed as activators | AID 1471, 2008 | hit rate 0.14% among 230,000 | PC12 HTT-Q103 induced, cytoprotection, ATP luminescence, 40 h; further: potency means the concentration at half of the fitted maximal effect; % of control where 0% means no effect; nearly all actives have a fitted effect of over 45% in size
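Compounds were screened for protection of PC12 cells against cell death after tebufenozide induction (100 nM final) of mutant Huntingtin exon 1 (Q103) fused to GFP.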
HTT aggregate = qHTS Multiplex Assay to Identify Dual Action Probes in a Cell Model of Huntington: Aggregate Formation (GFP) | hit rate 1.1% among 220,000 | Potency, µM (doses to about 46.1 µM), for the others: at the top dose activity change, negative = inhibition, usual class: inhibitors | PC12 HttQ103-GFP aggregates, Acumen cytometry, 40 h; further: potency means the concentration at half of the fitted maximal effect; on the % scale 0 is the no-effect control and ±100 the full control effect; nearly all actives have a fitted effect of over 60% in size
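Aggregate formation scored by laser-scanning cytometer (488 excitation, 500–530 emission) in lysed PC12 cells expressing Q103-GFP after 100 nM tebufenozide induction; library tested in dose series, with ATPLite reagent added in the multiplex.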
Active calls of the source: *; ? = inconclusive; . = no result given; [ ] = another dose, or the depositor's remark. Unless noted, the call rests on the fitted dose curve; in most records, active means well fitted curve in the direction sought with a large enough effect; inconclusive means small, poorly fitted or top-dose-only effect, or another doubt; inactive means no such curve, though single readings can be large; an effect the other way counts as inactive or inconclusive.

SMILES | HPGD block | KDM4E inh | ALDH1A1 inh | CBFb RUNX1 block | HTT ATP protect | HTT aggregate
COC(=O)/C(=C\c1cc(OC)c(OC)c(OC)c1)c1nc2ccccc2[nH]1 | . | ? | ? | -3% | 69% | ?
CN(C)S(=O)(=O)c1ccc(C(=O)Nc2ccccc2SCCC#N)cc1 | . | 3% | 16µM* | 9% | -18% | 3%
Cc1ccc(N2C(=O)[C@@H]3C(C(=O)C(c4ccccc4)c4ccccc4)=NN[C@@H]3C2=O)cc1 | -14% | -19% | 22µM* | -16% | 43%[10 µM] | -7%
O=C1/C(=C\c2ccc(O)c(O)c2)C(c2ccccc2)=NN1c1ccccc1 | . | 14µM* | ? | ? | -140% | 20%[9.22 µM]
NC(=O)Nc1sc(-c2ccc(F)cc2)cc1C(N)=O | . | . | . | 12% | . | .
CNC(=O)c1[nH]cnc1C(=O)Nc1cccc(OC)c1 | -13% | 4% | 28µM* | 4% | -11%[0.074 µM] | -2%
CCCCN(CCCNC(=O)CN1C(=O)COc2ccccc21)c1ccccc1 | -16% | 3% | 13µM* | 8% | -4%[10 µM] | ?
O=C(NC(=S)NCc1cccnc1)c1cccc2ccccc12 | . | 8% | -11% | 1% | . | .
C/C(CC(=O)Nc1ccccn1)=N\NC(=O)c1cccc(C)c1 | . | -1% | 4% | 3% | -23%[10 µM] | -2%[9.22 µM]
C=CCOc1ccc(/C=N/NC(=O)CN2CCOCC2)cc1OCC | . | ? | -1% | 2% | -27% | 22%
CC(O)CSc1nc2c(c(=O)[nH]c(=O)n2C)n1CC(O)COc1ccccc1 (stereo unspecified) | . | 2% | 24µM* | 5% | -12% | 5%
O=C(NNC(=S)NCc1ccccc1)c1ccccc1OC(F)F | -9% | -3% | -12% | 5% | . | -3%
CC1=C(C(=O)c2ccccc2)C(c2cccc([N+](=O)[O-])c2)NC(=S)N1 (stereo unspecified) | . | -18% | 1.1µM* | -15% | -12% | -3%
CCOC(=O)C1CCCN(C(=O)CC(c2ccccc2)c2ccccc2)C1 (stereo unspecified) | 28µM* | 6% | -9% | 0% | 7%[10 µM] | -19%
C(=N\Nc1ncnc2sc3c(c12)CCC3)/c1cccs1 | -21% | -13% | 8% | -13% | -77% | ?
Cc1nc(N2CCN(Cc3ccccc3)CC2)nc2c1C(=O)CC(c1ccco1)C2 (stereo unspecified) | -18% | ? | 22µM* | 1% | 3% | ?
CCN(CC)CCOC(=O)c1cc(Cl)c(N)cc1OC | -4% | -1% | -2% | 1% | -7% | .
CCOC(=O)c1c(C)[nH]c(C)c1C(=O)CSc1nnnn1-c1ccccc1 | -3% | -2% | 32µM* | -1% | 24% | 7%[9.22 µM]
COc1ccc(NC2=NC(=S)N(c3ccccc3C)C23CCCCC3)cc1 | -12% | 3% | -13% | -12% | -8% | 22%
CCN1C(=O)c2ccc(C(=O)Nc3ncc(C)s3)cc2C1=O | . | 9% | 2.2µM* | 0% | -32% | 6%
O=C(CSc1nnc(-c2ccc3c(c2)OCCO3)o1)N1CCCC1 | -25% | -24% | 25µM* | 5% | -39% | -10%
O=C(O)c1cccc(N=Nc2c(S(=O)(=O)O)ccc3c2C(=O)c2ccccc2C3=O)c1O | -22% | . | -5%[13.5 µM] | . | -3%[10 µM] | .
O=C(COC(=O)CCSc1ccccc1)NCc1ccccc1 | . | 2% | 4% | 2% | ? | 4%
CCOc1ccc(-n2c(N)c(C(=O)NCc3cccnc3)sc2=S)cc1 | 35µM* | -1% | ? | -8% | -1% | 17%
O=C1c2nc3ccccn3c2C(=O)N1Cc1ccccc1 | ? | ? | 18µM* | ? | -1%[10 µM] | -12%
SMILES | HPGD block | KDM4E inh | ALDH1A1 inh | CBFb RUNX1 block | HTT ATP protect | HTT aggregate
CN(C)c1ccc(C=Nc2ccccc2)cc1 | -16% | ? | 0.89µM* | -4% | -2% | 7%
CN1/C(=C\P(=O)(N(C)C)N(C)C)C(C)(C)c2ccccc21 | -13% | 4% | -4% | 2% | -3%[10 µM] | 11µM*
O=C1/C(=C/c2cccnc2)SC(=S)N1Cc1ccco1 | -14% | . | 2.2µM* | . | 6%[10 µM] | .
CCOC(=O)CSc1nc2c(sc(=S)n2Cc2ccco2)c(=O)n1-c1ccc(F)cc1 | -16% | 7% | -15% | -15% | -4%[0.074 µM] | 0%
CCCC(=O)Nc1ccccc1NC(=O)c1ccc(OCC)c(OCC)c1 | . | -6% | -3% | -6% | -5% | 7%
COCC(=O)N1CCC(Oc2ccc(C(=O)NCCc3ccncc3)cc2)CC1 | . | 1% | 1% | 5% | -3%[10 µM] | 9%[9.22 µM]
O=c1[nH]c(SCc2cccc(F)c2)nc2c1CCCC2 | 7.1µM* | -3% | -10% | 0% | . | -4%
CC(C)OCC(O)CSc1ccccn1 (stereo unspecified) | 18µM* | 0% | -3% | -2% | 13% | -4%
CC1=CC(=O)C(C(C)C)=CC1=NC(=O)c1ccc(C)cc1 | . | -3% | 18µM* | -1% | -4%[10 µM] | -2%
COc1ccc(NC(=O)N2CCCC3(CCN(C(=O)c4ccc(OC)cc4)CC3)C2)cc1 | -3% | . | ? | . | -16% | .
O=C1NN(c2ccc(F)c(Cl)c2)C(=O)/C1=C\c1cccc(OC(=O)c2cccs2)c1 | 10µM* | 7% | ? | -7% | -8% | 29%
CN(Cc1ccco1)C(=O)C(Cc1ccccc1)NS(=O)(=O)c1ccc2c(c1)CCC(=O)N2 (stereo unspecified) | -6% | 1% | 25µM* | 2% | -21% | 8%
O=C(/C=C/c1ccccc1)NC(=S)NNC(=O)c1cnccn1 | . | 8.9µM* | . | . | -31%[10 µM] | ?
COc1cc(OC)c(C2=NOC(C(=O)N3CCc4ccccc4C3)C2)cc1Cl (stereo unspecified) | 11µM* | ? | -12% | -2% | -23%[10 µM] | ?
O=C(N/N=C/C=C/c1ccc([N+](=O)[O-])cc1)c1cccs1 | 16µM* | 3% | -12% | 2% | 14% | 8%
CC(C)(C)c1ccc(O)c(CN(Cc2cc(C(C)(C)C)ccc2O)C2CCCCC2)c1 | -12% | . | 8%[13.5 µM] | . | -1%[10 µM] | .
COc1ccc(NC(=O)CN2CCN(CC(=O)Nc3ccccc3Cl)CC2)cc1 | -1% | 6% | 8.9µM* | 4% | -21% | -5%
NC(=O)C(=O)NN=C1C2CC3CC(C2)CC1C3 | . | 122% | 0% | 5% | 6% | -5%
COc1ccc2nc3c(nc2c1)C(=O)c1ccccc1-3 | -4% | . | 3% | . | . | .
COc1ccc(-n2c(Cc3cccn3C)nnc2SCC(=O)N2CCCc3ccccc32)cc1 | -9% | 1% | ? | -29% | ? | 7%
CCCSC1=N/C(=C\c2ccsc2)C(=O)S1 | -5% | -7% | 0% | -2% | 13% | 6%

Compound activity (PubChem)
